Screens as filed in PubChem BioAssay.
Mtb hypoxia inh: inhibitors of hypoxia-regulated fluorescent reporter in Mycobacterium tuberculosis; M. tuberculosis hypoxia-regulated fluorescent reporter, fluorescence; fluorescence inhibition, % (concentration not given with the values); 300,000 tested, 0.1% active; in the data active = fluorescence inhibition mostly above about 23%, no sharp cut-off; inactive = mostly below about 17%
Rv3671c protease: inhibits the M. tuberculosis serine protease Rv3671c; 320,000 tested, 0.048% active; inhibition, % at 5.96 µM; in the data active = inhibition above about 38%;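 note: extracellular domain of Rv3671c used as enzyme; 0% = enzyme with DMSO and 100% = no enzyme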
Mtb FBA inh: Mtb fructose-bisphosphate aldolase inhibition; purified M. tuberculosis FBA, fluorescence read-out; inhibition, % at 1 µM; 360,000 tested, 2.3% active; AID 588726; P9WQA3;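 note: 0% = vehicle and 100% = reference inhibitor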
Mtb UGM inh: Mtb UDP-galactopyranose mutase inhibition | inhibition, % at 10 µM | 320,000 tested, 0.06% active | P9WIQ1 | purified UGM, fluorescence polarization probe displacement; in the data active = inhibition above about 10%, passing the limit was not always enough
Target sequence (P9WIQ1 whole entry, looked up): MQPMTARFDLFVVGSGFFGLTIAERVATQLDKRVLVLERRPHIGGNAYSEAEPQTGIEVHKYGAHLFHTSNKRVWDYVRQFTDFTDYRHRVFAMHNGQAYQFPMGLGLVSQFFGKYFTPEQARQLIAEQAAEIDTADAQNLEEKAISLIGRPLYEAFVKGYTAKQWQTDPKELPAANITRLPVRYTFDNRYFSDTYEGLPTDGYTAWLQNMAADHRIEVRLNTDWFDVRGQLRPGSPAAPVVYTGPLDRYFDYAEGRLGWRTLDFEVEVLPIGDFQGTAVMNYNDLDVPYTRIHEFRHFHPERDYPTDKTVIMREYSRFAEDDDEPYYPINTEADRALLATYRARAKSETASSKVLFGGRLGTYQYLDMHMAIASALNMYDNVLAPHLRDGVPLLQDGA
GDH-TPI counter-1: GDH-TPI coupled enzyme inhibition counter-screen; inhibition, % at 4.8 µM; 360,000 tested, 1.2% active; AID 588335; GDH-TPI coupled enzyme counterscreen, NADH absorbance; in the data active = inhibition above about 30%;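 note: 0% = DMSO wells and 100% = wells lacking the enzyme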
FadD28 FP inh: inhibitors of Mycobacterium tuberculosis FadD28 bisubstrate binding | FadD28 bisubstrate probe binding, fluorescence polarization | inhibition, % at 12.5 µM | 360,000 tested, 0.22% active; in the data active = inhibition above about 8.5%, passing the limit was not always enough
Mtb FBA inh conf: confirmation of M. tuberculosis fructose-bisphosphate aldolase inhibitors; shares compounds with Mtb FBA inh; purified M. tuberculosis FBA, fluorescence read-out; inhibition, % at 1 µM; 5,600 tested, 78% active; AID 651616;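 note: 0% = vehicle wells and 100% = reference inhibitor wells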
GDH-TPI counter-2: inhibits GDH-TPI coupling enzymes, flagging Mtb FBA hits; 5,600 tested, 81% active; inhibition, % at 1 µM; shares compounds with Mtb FBA inh; GDH-TPI coupled enzyme counterscreen, fluorescence; in the data active = inhibition above about 10%
GDH-TPI DR: GDH-TPI dose response counter-screen for Mtb FBA. shares compounds with Mtb FBA inh. GDH-TPI coupled enzyme assay, fluorescence, artifact counterscreen. IC50, µM. 170 tested, 79% active. AID 652145; call rule not given here
Starred values were filed as active, the others as inactive; . = not tested or not shown; + = active, no number. Most compounds without a hit are left out; they make up all but 3.5% or so of the library. Cut-off read from the data, not from the text of the source, unless noted: active = inhibition above about 27%; inactive = the rest.

SMILES	Mtb hypoxia inh	Rv3671c protease	Mtb FBA inh	Mtb UGM inh	GDH-TPI counter-1	FadD28 FP inh	Mtb FBA inh conf	GDH-TPI counter-2	others
C/C(N)=C(/C#N)C(=O)COC(=O)c1cccc2ccccc12	-4	-10	28*	-1	5	-3	73*	55*
COCCCn1cnc2oc3nc4ccccc4nc3c2c1=O	9	10	100*	2	9	-2	86*	64*
NC(=O)COc1c(-c2ccc(Br)o2)oc2ccccc2c1=O	-4	4	105*	-2	35*	0	154*	113*
CC(=NNC(=O)c1cnccn1)c1ccc([N+](=O)[O-])cc1	-3	.	.	.	.	.	.	.
CC(=O)Nc1cncc(-c2cccc(C(=O)NC3CC3)c2)n1	.	.	2	.	11	-4	.	.
O=[N+]([O-])c1ccc(N2CCOCC2)cc1NCc1ccccc1	.	4	-7	0	13	-3	.	.
Cc1c(C=NNC(=O)c2cccc(F)c2)cnn1C	-4	.	.	.	.	.	.	.
COc1ccc(-c2cc3ccccc3[nH]2)cc1	15	7	29*	-2	0	-2	74*	62*
CC(C)(C)OC(=O)NCCCCC(NC(=O)c1[nH]cnc1C(=O)Nc1ccccc1)C(=O)OC(C)(C)C (centres undefined)	-3	.	.	.	.	.	.	.
CN(C)c1ccc(C=NN2CCN(Cc3ccccc3Cl)CC2)cc1	-5	.	.	.	.	.	.	.
Nc1nc2c(c3c1c(=O)oc1ccccc13)CCCCC2	14	4	38*	0	2	-2	-11	-14
Cc1ccc(-c2nc3ccccc3[nH]2)cn1	0	10	5	-2	6	-5	.	.
COc1ccc(O)c(C=NNC(=O)CCC(=O)Nc2ccc(F)cc2)c1	17	.	.	.	.	.	.	.
CCCCc1cc(=O)oc2cc(OC(C)C(=O)NCCN3CCOCC3)ccc12 (centres undefined)	.	.	13	.	10	-1	.	.
CC(C#Cc1c(C(C)Oc2ccccc2)nnn1Cc1ccccc1)Oc1ccccc1 (centres undefined)	18	.	.	.	.	.	.	.
COc1ccccc1NC(=O)NNC(=O)c1ccc2ccccc2c1O	10	.	32*	3	6	-1	143*	113*
CC[C@]12c3[nH]c4cc(-c5ccco5)ccc4c3CCN1C(=O)[C@@H](CC(=O)NCCCOC)C[C@@H]2C(=O)N1CCN(C(=O)C2CC2)CC1	4	.	26	.	6	1	.	.
COCCNC(=O)C1(C)Cc2c(-c3ccc(NC(C)=O)cc3)ccnc2O1 (centres undefined)	.	.	12	.	4	0	.	.
O=C(NCCc1ccccc1)c1ccc2[nH]c(=O)c(=O)[nH]c2c1	2	-4	33*	0	0	-4	32*	19*
O=C(c1cc2c(ccc3ccccc32)oc1=O)N1CCN(CCO)CC1	.	-2	53*	1	26	1	63*	62*
Cc1ccc(S(=O)(=O)Nc2cccc(C(=O)NCc3ccc(S(N)(=O)=O)cc3)c2)cc1	5	-11	27*	1	5	-4	156*	128*
C#CCCOC(=O)N1C2=NC(C(=O)OC)=C(C(=O)OC)C3N(C)c4ccccc4[C@]23CC1CO (some centres undefined)	2	.	.	.	.	.	.	.
Fc1cccc2sc(Nc3nnc(-c4ccccc4)o3)nc12	-6	0	64*	2	45*	-3	+	+
Cc1nnsc1C(=O)NN=Cc1ccc(OC(F)(F)F)cc1	11	.	.	.	.	.	.	.
Cn1cc(Br)c(C(=O)NN=Cc2cccc(OC3CSC3)c2)n1	9	.	.	.	.	.	.	.
SMILES	Mtb hypoxia inh	Rv3671c protease	Mtb FBA inh	Mtb UGM inh	GDH-TPI counter-1	FadD28 FP inh	Mtb FBA inh conf	GDH-TPI counter-2	others
CNc1cc(-c2cc(OC)ccc2OC)ncn1	.	.	84*	.	3	-1	2	-1
CSc1ccc(-c2cc3c(c4c2ccn4C)C2CCC3O2)cc1 (centres undefined)	.	.	101*	.	.	7	14	12*
Cc1cc2c(c(=O)n1CCc1ccccc1)C(c1ccco1)C(C#N)=C(N)O2 (centres undefined)	1	2	40*	2	6	-1	2	-3
CN1CC2C3C(=O)N(C)C(=O)C3[C@](C)(C1=O)N2C(=O)c1ccc(C(C)(C)C)cc1 (some centres undefined)	13	.	.	.	.	.	.	.
COc1ccc(-c2noc(C3CCCN(C(=O)c4cccc(C)c4)C3)n2)cc1 (centres undefined)	2	3	78*	2	-4	-4	115*	77*
O=C(OCC(=O)N1CCC(Cc2ccccc2)CC1)c1ccccc1NCCO	6	7	80*	1	7	1	47*	29*
COC(=O)Nc1nnc(-c2ccco2)s1	8	-4	-4	1	-4	-3	.	.
O=[N+]([O-])c1cccc(NN=Nc2ccccc2)c1	4	3	-1	-3	16	0	.	.
COc1ccc2nc3oc(C(=O)NCc4cccs4)cc3cc2c1	.	-5	32*	4	24	-1	2	-4
CCOCCCn1c(N)c(C(=O)Nc2sc3c(c2C(=O)OC)CCCC3)c2nc3ccccc3nc21	-5	-2	46*	0	22	-2	188*	153*
COc1ccc(OCc2cc(C=NNC(=O)c3ccccc3)ccc2OC)cc1	-3	.	.	.	.	.	.	.
O=C(Nc1cccc2ccccc12)N1CCOCC1	6	-11	45*	2	-2	-2	122*	88*
COc1ccc2[nH]c(-c3cccc(F)c3)cc(=O)c2c1	-3	-1	41*	-2	3	-2	2	-4
CCCN(CC(=O)Nc1ccccc1C)C(=O)CCCOc1ccc(Br)cc1	9	-3	38*	-1	-3	-5	-2	-4
Cc1cc(N2CCOCC2)nc2ccc(NC(=O)CCC(=O)N3CCN(c4ccccc4F)CC3)cc12	-3	5	50*	1	16	-2	76*	55*
CCN(CC)CCn1c2ccccc2c2cnc(N)c(C#N)c21	.	-5	29*	1	5	-3	+	180*
COC(=O)C(=O)/C=C(/O)c1ccc(C)cc1	12	.	.	.	.	.	.	.
O=[N+]([O-])c1ccc(NN=Cc2cn(Cc3ccc(F)cc3)c3ccccc23)nc1	6	.	.	.	.	.	.	.
COC(=O)c1ccccc1NC(=O)N1CCN(c2ccc(F)cc2)CC1	17	8	0	0	-3	-1	.	.
CN1CCSc2ccc(C(=O)NCc3cccc(Br)c3)cc21	7	3	66*	-5	-2	-3	51*	35*
